Experimental data reported in PubChem BioAssay AID2289 (National Center for Advancing Translational Sciences (NCATS), 2010).
About 3,300 (0.97%) of roughly 340,000 compounds were called active. Not shown: some 9% with an inconclusive outcome. The call rests on the fitted dose curve; in most records, active means well fitted inhibition curve with a large enough effect; inconclusive means small, poorly fitted or top-dose-only effect, or effect the other way; inactive means flat fitted curve, though single readings scatter. The list shows a part of the results.

Assay: qHTS Assay for Modulators of miRNAs and/or Inhibitors of miR-21; further: nearly all actives have a fitted effect of over 55% in size
Details: HeLa miR-21-FLuc reporter, luciferase luminescence, 48 h; actives lower the signal
Outline: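 HeLa cells endogenously expressing miR-21, stably carrying CMV-driven firefly luciferase with a downstream miR-21 binding site, 2000 cells/well. Titrations up to approximately 40 uM, 48 hours; luciferase luminescence read.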
Potency means the concentration at half of the fitted maximal effect.

Potency, active:
Fc1ccccc1-c1nc(-c2ccccc2)no1 1.17 µM, Cc1ccc(Nc2ncnc3sc(C)c(C)c23)cc1 14.7 µM, Cc1nc(-c2nc(-c3c(C(=O)NN)noc3C)cs2)cs1 4.14 µM, Brc1c(CSc2nc3ccccc3o2)nc2ncccn12 7.36 µM, CC(=O)Nc1cc2nn(-c3ccccc3)nc2cc1Cl 0.464 µM, Cc1ccc(OCc2cn3cccnc3n2)cc1 2.07 µM, C=CCn1c2ccccc2c(=O)c2cc(C#CC3(O)CCCCC3)ccc21 0.414 µM, COc1ccc(Cl)cc1C(=O)Nc1ccc2oc(-c3ccc(C(C)(C)C)cc3)nc2c1 4.65 µM, Cc1cc(=O)oc2cc(NC(=O)c3ccccc3OC(F)F)ccc12 8.26 µM, c1ccc2sc(Nc3nc4cc5c(cc4s3)OCO5)nc2c1 3.69 µM, Cc1cc(=O)oc2cc(NC(=O)c3ccccc3Cl)ccc12 3.69 µM, COc1ccc(-c2nnc3c4ccccc4c(C)nn23)cc1 8.26 µM, CC(C)c1ccc(NC(=O)Cn2ncc3ccccc32)cc1 7.36 µM, Nc1nc2ccc(-c3nc4ccccc4o3)cc2s1 0.927 µM, O=C(N/N=C/c1ccc(Br)s1)c1ccco1 14.7 µM, O=C(O)c1cnn(-c2nc(-c3ccc(F)cc3)cs2)c1C(F)(F)F 14.7 µM, Cc1ccsc1C(=O)NCCc1c[nH]c2ccccc12 14.7 µM, O=C(Nc1ccn(-c2ccccc2)n1)c1ccccc1Br 13.1 µM, CCc1ccc2nc3n[nH]c(N)c3cc2c1 2.33 µM, Cc1cc(C)n(-c2nnc(NC34CC5CC(CC(C5)C3)C4)nn2)n1 5.21 µM, Cc1nc2scc(-c3ccccc3)c2c(=O)n1N=C1C=CC(=O)C=C1 10.4 µM, O=C(NNc1nc2cc3c(cc2s1)OCO3)c1ccccc1 13.1 µM, Cc1ccc(OCCSc2nc(N)cc(N)n2)cc1 4.65 µM, CCCCOC(=O)Nc1ccc2c(C)cc(=O)oc2c1 1.17 µM, O=C1NC(=S)N/C1=C/c1cccc2ccccc12 14.7 µM, Cc1ccccc1-c1nnc(-c2cccs2)o1 6.56 µM, CC(=O)c1ccc2c(c1)Cc1cc(C(C)=O)ccc1-2 1.85 µM, Cc1c(-c2ccc(Br)cc2)nc2ccccn12 1.47 µM, Nc1nc(Nc2ccc(Cl)cc2Cl)nc(C(F)(F)F)n1 6.56 µM, O=C(Cn1cccc1C(=O)c1ccccc1)NCc1ccccc1Cl 11.7 µM, O=C(O)c1cc(N/N=C/c2cccnc2)ccc1Cl 14.7 µM, COc1ccc(NC(=S)N/C(=N/CS(=O)(=O)c2ccccc2)c2ccccc2)cc1 5.21 µM, CC/C(=N/NC(=O)c1ccccc1)c1ccc(OCCN2CCOCC2)cc1 2.93 µM, O=C(NCCc1ccccc1)c1cc(-c2ccco2)on1 3.29 µM, Nc1cc(N)nc(SCCOc2ccccc2)n1 11.7 µM, c1cnc(SCCOc2cccc3ccccc23)nc1 3.29 µM, COc1ccc(NC(=O)CCCn2c(=O)c3cccn3c3ccccc32)c(OC)c1 2.07 µM, O=C(NC(=S)NC1CCCCCC1)c1cncc(Br)c1 9.27 µM, CCOC(=O)c1sc2nc(-c3cccnc3)ccc2c1N 0.369 µM, Nc1cc(N)nc(SCCOc2ccccc2F)n1 14.7 µM, CC(=O)c1sc(Nc2nc3cc4c(cc3s2)OCO4)nc1C 1.85 µM, O=C(CSc1nnc2sc3ccccc3n12)c1ccco1 16.5 µM, Cc1c2ccccc2nc2c(F)c(NC(C)C)c(F)c(F)c12 16.5 µM, Cc1ccc(NC(=O)/C=C2\NC(=O)CS2)cc1 16.5 µM, Cc1ccc(NC(=O)Nc2ccc3c(c2)OCO3)cc1F 0.736 µM, COc1ccc(CN=C(C)c2c(C(F)(F)F)[nH]n(-c3nc4ccccc4s3)c2=O)cc1 7.36 µM, CCn1nc(C)c(/C=N/NC(=O)Cc2ccc(Cl)cc2)c1C 11.7 µM, CCc1ccc2oc(C(=O)Nc3nonc3CC)c(C)c2c1 2.93 µM, C=CCn1c(C)cc(C(=O)COC(=O)c2ccc(N)c([N+](=O)[O-])c2)c1C 1.85 µM, O=C(/C=C/c1ccc(F)cc1)NC(=S)N1CCN(c2ccccn2)CC1 13.1 µM, CCC(=O)NC(=S)Nc1ccc(-c2nc3ccccc3s2)cc1 0.293 µM, Cc1cc(N2CCN(C)CC2)nc2ccc(NC(=O)Nc3ccccc3Cl)cc12 0.585 µM, O=C(NC(=S)Nc1ccc2c(c1)C(=O)c1ccccc1C2=O)c1ccc(F)cc1 2.93 µM, CCN(C(=O)c1cc2ccccc2oc1=O)c1ccccc1 6.56 µM, Cn1c(C(=O)N2CCc3ccccc3C2)cc2oc3ccccc3c21 10.4 µM, CCOC(=O)c1cccc(COC(=O)c2cccc(-c3nnc(-c4ccccc4)o3)c2)c1 5.85 µM, Cc1nc2ccc(NC(=O)c3ccco3)cc2s1 7.36 µM, O=C(NNc1nc2ccccc2s1)Nc1ccccc1 4.65 µM, COc1ccccc1Oc1ncnc2c1cnn2-c1ccccc1 5.85 µM, O=C(Nc1ccc([N+](=O)[O-])cc1)c1ccccc1F 4.14 µM, CSc1ncccc1C(=O)OCC(=O)c1cc(C)n(CC2CCCO2)c1C (centres undefined) 0.464 µM, CCC(=O)NC(=S)Nc1ccc(-c2nc3ccc(C)cc3s2)cc1 8.26 µM, CCOC(=O)c1oc2ccc(/C=N/O)c(Cl)c2c1C 8.26 µM, Cc1ccc(-n2nnc(-c3ccnc4ccccc34)n2)cc1 1.85 µM, Cc1sc(NC(=O)c2ccccc2)c(C#N)c1-c1ccccc1 0.826 µM, Nc1ccc(SCc2nc3cccc4c3n2CCC4)cc1 14.7 µM, Cc1cc(/C(N)=N/OC(=O)c2ccc(Cl)cc2)no1 1.47 µM, CC(C)(C)c1ccc(-c2noc(-c3ccno3)n2)cc1 1.17 µM, COC(=O)/C(=C/c1cccc([N+](=O)[O-])c1)NC(=O)c1ccc(OC)cc1 5.21 µM
